PubChem BioAssay AID720690 (Broad Institute, 2013)
Potency and affinity values are given separately. Unmarked numbers belong to inactive results.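 Rule for the calls: active = every repeat run showing a signal drop whose fitted half-maximal concentration is at most twice the top tested concentration; inconclusive = repeat runs disagree, or flat partial drop, or poor fit; inactive = the rest.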

assay: general mammalian cell viability loss – activator set, cherry-pick, cytotoxicity control for miR-122 modulator project, dose response (AID 720690); settings: HEK293T viability, CellTiter-Glo luminescence, 48 h; series mostly up to 26 µM; activity change, negative = cytotoxicity: at the top concentration;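 note: 0% = neutral control wells and -100% = MG132 cytotoxic control wells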

| Structure (SMILES) | activity change, negative = cytotoxicity |
| --- | --- |
| COC(=O)C[C@H]1CC[C@@H]2[C@H](COc3ccc(NC(=O)c4cc(F)cc(F)c4)cc3C(=O)N2C)O1 | 4.97% |
| CCCC(NS(=O)(=O)c1ccc(Br)cc1)C(=O)O (centres undefined) | -25.6% |
| C/C=C/c1ccc([C@H]2[C@@H](CO)N(C(C)=O)[C@@H]2CN(C(=O)COC)C(C)C)cc1 | 2.1% |
| CC(=O)N(C)C[C@H]1Oc2cc(C#Cc3ccc(F)cc3)ccc2S(=O)(=O)N([C@H](C)CO)C[C@H]1C | -17.6% |
| COc1ccc(C(=O)C2CCCN(Cc3cccn3-c3ccccn3)C2)c(OC)c1 (centres undefined) | -32.3% |
| Cc1noc(C)c1NC(=O)N(C)C[C@@H]1Oc2cc(C#CCC3CCCC3)ccc2S(=O)(=O)N([C@@H](C)CO)C[C@@H]1C | -48.3% |
| CN1C(=O)c2cc(NC(=O)Nc3ccc(Cl)cc3)ccc2OC[C@H]2O[C@H](CC(=O)NCCN3CCCCC3)CC[C@H]21 | 4.21% [at 23.5 µM] |
| COc1cccc(CNC(=O)C[C@H]2CC[C@@H]3[C@H](COc4ccc(NC(C)=O)cc4C(=O)N3C)O2)c1 | -12.8% |
| CCS(=O)(=O)Nc1ccc2c(c1)C(=O)N(C)[C@@H]1CC[C@@H](CC(=O)NCCCN3CCOCC3)O[C@H]1CO2 | -6.8% |
| Cc1ccccc1NC(=O)Nc1ccc2c(c1)C(=O)N(C)[C@@H]1CC[C@H](CC(=O)NCC3CC3)O[C@@H]1CO2 | 9.82% |
| CCCNC(=O)C[C@H]1CC[C@@H]2[C@@H](COc3ccc(NC(=O)c4ccc5c(c4)OCO5)cc3C(=O)N2C)O1 | -16.7% [at 23.5 µM] |
| C/C=C/c1ccc([C@H]2[C@H](CO)N[C@H]2CN(CC(C)C)C(=O)c2ccccn2)cc1 | -12.9% |
| Cc1ccc(-n2c(Cc3ccccc3)n[nH]c2=S)cc1 | 13.4% |
| COc1ccc(N2CCN(C(=O)CSc3nnc(CNc4ccccc4)o3)CC2)cc1 | -20.4% |
| COc1ccc(NC(=O)Cn2nnc(C(=O)NCc3ccccc3OC)c2N)cc1Cl | 15.9% |
| CCCNC(=O)C[C@H]1CC[C@H]2[C@H](COc3ccc(NC(=O)c4ccc(C(F)(F)F)cc4)cc3C(=O)N2C)O1 | -13.1% [at 23.5 µM] |
| O=C(CC(F)(F)F)N1C[C@H]2[C@@H](c3ccccc31)[C@H](CO)N2C(=O)Cc1cccnc1 | -9.44% |
| CN1C(=O)c2cc(NC(=O)c3cccc(F)c3)ccc2OC[C@@H]2O[C@@H](CC(=O)NC3CCC3)CC[C@H]21 | -9.53% |
| CN1CCN(c2ccc(Cl)cc2NC(=O)c2ccc(S(=O)(=O)N3CCCCCC3)cc2)CC1 | -2.63% |
| C[C@@H]1CN([C@@H](C)CO)S(=O)(=O)c2ccc(-c3ccc(C(=O)N(C)C)cc3)cc2O[C@@H]1CN(C)C(=O)C1CCC1 | -6.11% |

| Structure (SMILES) | activity change, negative = cytotoxicity |
| --- | --- |
| COC(=O)C[C@@H]1CC[C@H]2[C@@H](COc3ccc(NC(=O)Nc4ccccc4C)cc3C(=O)N2C)O1 | 2.59% |
| CN1C(=O)c2cc(NC(=O)c3cccs3)ccc2OC[C@@H]2O[C@@H](CC(=O)NCCN3CCCCC3)CC[C@H]21 | 1.91% |
| CN1C(=O)c2cc(NC(=O)c3ccc(F)cc3)ccc2OC[C@@H]2O[C@@H](CC(=O)O)CC[C@@H]21 | 11% |
| C/C=C/c1ccc([C@@H]2[C@@H](CO)N(C(=O)Cc3cccnc3)[C@H]2CNC(C)=O)cc1 | -15% |
| COc1ccc(CN2CCOC2=O)cc1OC | -2.26% |
| CCC(=O)N1[C@H](CO)[C@H](c2ccccc2)[C@H]1CN(C(C)C)S(C)(=O)=O | 0.199% |
| CN1C(=O)c2cc(NC(=O)Cc3ccccc3)ccc2OC[C@H]2O[C@@H](CC(=O)NC3CCC3)CC[C@H]21 | 1.24% |
| CC(C)NC(=O)N1C[C@@H]2[C@H](c3ccccc31)[C@H](CO)N2Cc1ccccc1 | -2.49% [at 23.5 µM] |
| CN1C(=O)c2cc(NC(=O)Nc3cccc(Cl)c3)ccc2OC[C@H]2O[C@@H](CC(=O)NCCc3ccncc3)CC[C@H]21 | 2.37% [at 23.5 µM] |
| Cc1ccc(-c2ccc3c(c2)O[C@H](CN(C)C(=O)CC2CC2)[C@H](C)CN([C@H](C)CO)S3(=O)=O)cc1 | -25.1% |
| CCCC(=O)Nc1ccc2c(c1)C(=O)N(C)[C@H]1CC[C@@H](CC(=O)NCCN3CCCCC3)O[C@H]1CO2 | -9.56% [at 23.5 µM] |
| C/C=C/c1ccc([C@@H]2[C@@H](CO)N[C@@H]2CN(CC)C(=O)CN2CCOCC2)cc1 | 8.67% |
| CCCCN(CCCC)C(=O)CN(C)S(=O)(=O)c1ccc2c(c1)n(C)c(=O)c(=O)n2C | 43.1% |
| CNC(=O)C[C@@H]1CC[C@H]2[C@@H](COc3ccc(NC(=O)C(C)C)cc3C(=O)N2C)O1 | -2.67% |
| COC(=O)C[C@H]1CC[C@H]2[C@H](COc3ccc(NS(=O)(=O)c4ccc(F)cc4)cc3C(=O)N2C)O1 | -2.24% |
| Cc1cc(NS(=O)(=O)c2ccc(NC(=O)C(CC(C)C)N3C(=O)c4ccccc4C3=O)cc2)nc(C)n1 (centres undefined) | 2.02% |
| CN1C(=O)c2cc(NC(=O)c3cccs3)ccc2OC[C@@H]2O[C@@H](CC(=O)NCC(F)(F)F)CC[C@H]21 | -0.216% |
| CCCNC(=O)N1[C@H](CO)[C@@H](c2ccccc2)[C@H]1CNC(=O)c1ccccc1 | -2.24% |
| CC(C)C(=O)Nc1ccc2c(c1)C(=O)N(C)[C@H]1CC[C@@H](CC(=O)NCCCN(C)C)O[C@H]1CO2 | 5.88% |
